Structures are written as SMILES. About 2,100 (0.66%) of roughly 320,000 compounds were called active. About 53% were inconclusive and are not listed. The call rests on the fitted dose curve; in most records, active means well fitted inhibition curve with a large enough effect in the signal ratio, with a control signal flat (not every such curve was filed as active); inconclusive means small, poorly fitted or top-dose-only effect, or effect the other way, or a change in a side signal; inactive means flat fitted curve, though single readings scatter; the % refers to the signal ratio. For the sample, actives were picked, then their nearest neighbours and some compounds at random.
Potency means the concentration at half of the fitted maximal effect.

The nature of the experiment: qHTS Assay for Lipid Storage Modulators in Drosophila S3 Cells.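 On cell number change: cells counted by Cell Tracker Red CMTPX staining in the red channel.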 On lipid storage change, negative = inhibition: on the % scale 0 is the no-effect control and ±100 the full control effect. The following applies: BODIPY lipid droplet fluorescence, 18-24 h, cells fed with added oleic acid; cell number change: measured here: cell count max response; series mostly up to 46.1 µM; lipid storage change, negative = inhibition: at the top concentration. In outline: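 Drosophila S3 cells loaded with oleic acid (400 uM, as added) and compounds at several concentrations; lipid droplets imaged by 488-nm laser-scanning cytometry, 500–530 nm intensity and object ratio to cell channel. Percent activity normalized to 20 uM Triacsin C.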
For orientation: Quantitative high-throughput screening tests each substance at several concentrations.
Turning to `COc1cccc(NC(=O)CSc2nnnn2C2CCCC2)c1`, the Potency was 8.2 µM (active) and the cell number change was -5.13%.
As to `COc1cccc(NC(=O)C(Cc2ccccc2)n2cccc2)c1` (configuration not stated), the “lipid storage change, negative = inhibition” value is 15% (inactive) and the cell number change was 23.9%.
`Cc1cccc(-n2c(SCc3cc(=O)n4ccsc4n3)nc3ccccc32)c1`: the Potency was 14.6 µM (active) and the cell number change was -9.74%.
For the compound `O=C(CCN1C(=O)/C(=C\c2ccc(F)cc2)SC1=S)Nc1ccccc1`, the result was inactive.
Regarding `c1ccc(-c2csc3ncnc(NCCN4CCOCC4)c23)cc1`, the compound was called inactive and the cell number change is -69.5%.
`CC1CCCCC1NC(=O)CN1C(=O)COc2ccccc21` (configuration not stated): the “lipid storage change, negative = inhibition” value is -14.8% (inactive) and the cell number change is -0.697%.
Taken in the same sequence, the figures for `COCC1CCN(Cc2nc(-c3ccc(OC)cc3)no2)CC1` were 8.81% (inactive) and 9.88%.
Taken in the same sequence, the figures for `CCCSC1=N/C(=C\c2ccc([N+](=O)[O-])o2)C(=O)S1` were 17.3% (inactive) and 18.4%.
Take `CC(=O)Nc1ccc(NC(=O)CSc2ncnc3sc(C)c(C)c23)cc1`: the Potency was 13 µM (active) and the cell number change was 3.95%.
As to `N#C/C(=C\c1ccccc1OCC(=O)O)c1nc2ccccc2[nH]1`, the “lipid storage change, negative = inhibition” value was -13.5% (inactive).
As for `COc1ccc(CN2CCN(Cc3cccc(OC)c3)C(CCO)C2)cc1` (configuration not stated), the “lipid storage change, negative = inhibition” value was 15.7% (inactive) and the cell number change is 0.486%.
Taken in the same sequence, the figures for `CS(=O)(=O)c1ccc(N2CCOCC2)c(S(C)(=O)=O)c1` were -24.1% (inactive) and 4.86%.
`CCn1cc(/C=N/O)c(C)n1`: the “lipid storage change, negative = inhibition” value was 7.49% (inactive) and the cell number change worked out at 7.41%.
Turning to `CCCCN(C(=O)c1ccc(NC2CC2)c([N+](=O)[O-])c1)c1c(N)n(CCCC)c(=O)[nH]c1=O`, the “lipid storage change, negative = inhibition” value was 2% (inactive).
Take `COc1ccc(-n2c(C)ccc2-c2ccccc2)cn1`: the Potency is 14.6 µM (active) and the cell number change was 3.52%.
With `C=CCn1c(SCC(=O)Nc2nccs2)nnc1-c1cc2cccc(OC)c2o1`, the outcome was inactive and the cell number change came out at -25.4%.
On to `N#Cc1cccc(NC(=O)COc2ccc(-n3ccnc3)cc2)c1`, for which the “lipid storage change, negative = inhibition” value was 14.6% (inactive) and the cell number change was -13.2%.
The like results for `Cc1ncc(CO)c(/C=N/NC(=O)c2ccc(O)cc2)c1O` were, in that order, -1.92% (inactive) and 19.8%.
For the compound `Cc1cccc(-n2ncc3c(NCc4cccnc4)ncnc32)c1`, the compound was classed as inactive and the cell number change was -21%.
On to `O=S(=O)(c1ccc2ccccc2c1)N1CCN(C2CCN(Cc3ccccc3)CC2)CC1`, for which the Potency is 5.8 µM (active) and the cell number change is 21%.
With `COc1ccc(N2C(=O)C3CCCN3C2c2cccs2)cc1` (configuration not stated), the Potency is 8.2 µM (active).
`CN(CC(=O)NCCN1CCN(Cc2ccccc2)CC1)S(=O)(=O)c1cccc2nsnc12`: the compound was called inactive and the cell number change was 3.2%.
As to `N#Cc1ccc(Cl)cc1NC(=O)CNCc1cccs1`, the outcome was inactive and the cell number change came to 4.81%.
In the case of `S=C1NCCOCCOCCOCCOCCN1`, the Potency is 13 µM (active) and the cell number change was 20.5%.
`Cc1cc(C)nc(/N=C(\N)N2CCCCC2)n1`: the “lipid storage change, negative = inhibition” value was -9.41% (inactive) and the cell number change was -8.98%.
As to `COc1cccc(C(=O)NCc2nnc(SCC(=O)Nc3nccs3)n2-c2cccc(C)c2)c1`, the compound was classed as inactive and the cell number change amounted to -7.27%.
On to `Cc1ccc(NC(=O)c2cc([N+](=O)[O-])ccc2N2CCOCC2)cc1S(=O)(=O)N(C)C`, for which the “lipid storage change, negative = inhibition” value was 3.55% (inactive) and the cell number change came out at 9.84%.
The like results for `O=S(=O)(NC1CC1)c1ccc(S(=O)(=O)N2CCN3CCCC3C2)cc1` (configuration not stated) were, in that order, -25.1% (inactive) and -22%.
For the compound `CC(C)Cn1c(CCNC(=O)c2ccco2)nc2ccccc21`, the Potency is 3.66 µM (active).
On to `O=C(Nc1cccc(Cl)c1)c1ccc2c(=O)n3c(nc2c1)CCCCC3`, for which the “lipid storage change, negative = inhibition” value was 16% (inactive) and the cell number change worked out at -6.1%.
Consider `Cc1cc(C)c(NC(=O)CS(=O)CC(=O)NCC2CCCO2)c(C)c1` (configuration not stated), for which the “lipid storage change, negative = inhibition” value was 4.71% (inactive) and the cell number change was found to be 3.77%.
For the compound `O=C1OCCN/C1=C\C(=O)c1ccc(Cl)cc1`, the “lipid storage change, negative = inhibition” value is 4.76% (inactive) and the cell number change is 19.7%.
Taken in the same sequence, the figures for `COc1ccc(NC(=O)CSc2nc3scc(C)c3c(=O)[nH]2)cc1` were 19.3% (inactive) and 11.6%.
Taken in the same sequence, the figures for `CC(C)CC(=O)Nc1ccc(N2CCOCC2)cc1` were -2.97% (inactive) and -6.68%.
Turning to `Cc1ccc(-c2csc(NC(=O)C3=COCCO3)n2)cc1`, the “lipid storage change, negative = inhibition” value was 12.5% (inactive) and the cell number change came to -0.453%.
The like results for `COc1ccc(C(=O)Nc2ccc(NC(C)=O)cc2)cc1S(=O)(=O)N1CCCCC1C` (configuration not stated) were, in that order, -18.6% (inactive) and -5.58%.
The like results for `CSc1nsc(SCC(=O)Nc2ccc(OC(C)=O)cc2)n1` were, in that order, 1.8% [at 9.22 µM] (inactive) and -8.58%.
Consider `O=C(/C=C/c1ccco1)N(Cc1ccccc1F)C1CCS(=O)(=O)C1` (configuration not stated), for which the “lipid storage change, negative = inhibition” value was 23.1% (inactive) and the cell number change is 19.4%.
As to `Cc1ccc(NC(=O)Nc2cccc([N+](=O)[O-])c2)cc1F`, the Potency was 9.2 µM (active) and the cell number change was -9.68%.
For the compound `CCN(CC)C(c1ccc(F)cc1)c1nnnn1CC1CCCO1` (configuration not stated), the Potency is 18.4 µM (active) and the cell number change worked out at 4.03%.
Consider `O=S(=O)(c1ccc(OCc2ccc(Br)cc2)cc1)N1CCOCC1`, for which the “lipid storage change, negative = inhibition” value is 11.4% (inactive) and the cell number change was -10.6%.
For `O=C(NC1CCCCC1)C(c1ccc(F)cc1)N(Cc1ccco1)C(=O)CN1C(=O)c2ccccc2S1(=O)=O` (configuration not stated), the “lipid storage change, negative = inhibition” value was -10.1% (inactive) and the cell number change amounted to 11.1%.
Turning to `CCCCN(C(=O)c1ccccc1OCc1ccc(F)cc1)c1c(N)n(CCC)c(=O)[nH]c1=O`, the “lipid storage change, negative = inhibition” value is 9.4% (inactive) and the cell number change amounted to -14.3%.
The like results for `Cc1ccc(OCCn2cc(C(=O)O)c3ccccc32)cc1` were, in that order, -6.41% (inactive) and 6.58%.
For the compound `O=C(Nc1nccs1)c1ccc(-c2ccc(F)c(Cl)c2)o1`, the Potency is 10.3 µM (active) and the cell number change was -11.8%.
Regarding `CCNCc1cc(Br)c(OCC(=O)Nc2ccccc2)c(OC)c1`, the compound was classed as inactive and the cell number change came to 1.4%.

The values are drawn from PubChem BioAssay AID2685 (National Center for Advancing Translational Sciences (NCATS), 2010).
